Screens (PubChem BioAssay)
Sampled rows, rich in hits. Any-hit rate of the full collection: about 7.3%.
SMN2 splice up: SMN2 splice variant enhancement. HEK293 SMN2-luciferase splicing reporter, luminescence, 30-36 h. Potency, µM (top dose mostly 46.1 µM), for the others: top-dose activity change, positive = activation, actives largely listed as activators. actives 2.8% (n = 210,000). AID 1458; further: % of control where 0% means no effect; nearly all actives have a fitted effect of over 55% in size
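HEK293 cells carry an SMN2 […]–luciferase reporter in which exon 7 inclusion puts luciferase in frame. Cells were plated 10-12 h before compound addition, then incubated 30-36 h at 37C. ONE-Glo luminescence was read; sodium butyrate at 4.5 mM final served as control.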
NPC1 prom act: activates the NPC1 promoter; Huh7 NPC1 promoter luciferase reporter, 24 h; Potency, µM (highest dose often 9.22 µM), for inactives: top-dose activation, usual class: activators; actives 2.4% (n = 320,000); further: % of control where 0% means no effect; nearly all actives have a fitted effect of over 60% in size
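Luciferase expression driven by the NPC1 promoter was measured in stably transfected Huh7 cells after a 24 h compound incubation, using a luciferase reagent and a luminescence read.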
FLuc counter: firefly luciferase modulation, counter-screen for miR-21 project; actives 6.9% (n = 360,000); Potency, µM (top dose mostly 57.5 µM), for inactives: at the top dose activity change, negative = inhibition, usual class: inhibitors; P08659; purified FLuc, Km substrates, luminescence inhibition; AID 588342;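 further: plate controls were vehicle for no effect and reference inhibitor for full effect; nearly all actives have a fitted effect of over 55% in size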
Target sequence (P08659 whole entry, looked up): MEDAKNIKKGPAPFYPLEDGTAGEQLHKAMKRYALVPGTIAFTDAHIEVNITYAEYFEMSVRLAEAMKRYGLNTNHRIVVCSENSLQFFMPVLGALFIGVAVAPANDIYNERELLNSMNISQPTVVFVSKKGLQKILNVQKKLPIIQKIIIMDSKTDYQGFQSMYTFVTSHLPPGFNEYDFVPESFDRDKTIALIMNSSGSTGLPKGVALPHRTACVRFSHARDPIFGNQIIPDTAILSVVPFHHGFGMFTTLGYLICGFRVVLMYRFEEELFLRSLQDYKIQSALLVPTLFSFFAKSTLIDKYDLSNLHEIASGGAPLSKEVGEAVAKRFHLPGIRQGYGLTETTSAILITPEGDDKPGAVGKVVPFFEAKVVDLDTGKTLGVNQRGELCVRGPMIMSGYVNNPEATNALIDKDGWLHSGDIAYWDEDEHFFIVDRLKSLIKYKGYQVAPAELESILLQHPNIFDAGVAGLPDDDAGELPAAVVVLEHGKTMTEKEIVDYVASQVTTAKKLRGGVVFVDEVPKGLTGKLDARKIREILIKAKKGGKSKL
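Biochemical qHTS of compounds, final roughly 60 µM downward over six points, against 10 nM purified firefly luciferase using Km concentrations of substrates (10 uM D-luciferin, 10 uM ATP) in Tris acetate pH 7.5 buffer; luminescence output.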
KinaseGlo FLuc: blocks Kinase-Glo luciferase, a counter-screen artifact | Q27757 | Kinase-Glo luciferase, ATP luminescence, 8 min | Potency, µM (titrated, usually from 38.3 µM), inactives show at the top dose activity change, negative = inhibition, usual class: inhibitors | actives 0.28% (n = 200,000) | AID 1379; further: on the % scale 0 is the no-effect control and ±100 the full control effect; nearly all actives have a fitted effect of over 60% in size
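Recombinant Kinase-Glo luciferase, 10 uM ATP (linear range), luciferin; imidazole pH 7.2 / KCl / MgCl2 / Tween / BSA buffer; 8 min RT; luminescence.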
Rab9 promoter act: Rab9 promoter activation; Huh7 Rab9 promoter-luciferase reporter, luminescence, 24 h; Potency, µM (series often up to 9.22 µM), inactives show top-dose activation, negative = inhibition, actives largely listed as activators; actives 2.8% (n = 320,000); AID 485297; further: % of control where 0% means no effect; nearly all actives have a fitted effect of over 60% in size
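Stable Rab9-luc Huh7, 1500 cells/well, 2 h settle; cmpd in DMSO, 24 h, 37 °C/5% CO2; luciferase reagent 10 min RT; luminescence.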
Active calls of the source: *; ? = inconclusive; / = no result shown; [ ] = remark or other dose. The call rests on the fitted dose curve; in most records, active means well fitted curve in the direction sought with a large enough effect; inconclusive means small, poorly fitted or top-dose-only effect, or another doubt; inactive means no such curve, though single readings can be large; an effect the other way counts as inactive or inconclusive. Potency means the concentration at half of the fitted maximal effect.

SMILES	SMN2 splice up	NPC1 prom act	FLuc counter	KinaseGlo FLuc	Rab9 promoter act
O=C(CCNc1ccc(F)c(Cl)c1)c1ccco1	-2%	-4%	-3%	-1%	0%
Cc1[nH]c(=O)[nH]c(=O)c1S(=O)(=O)N1CCN(c2ccccc2Cl)CC1	/	/	-18%	/	/
Cc1ccc(-n2nc(C)c3c(C)c(CCC(=O)NCc4ccc(Cl)cc4)c(C)nc32)cc1	-3%	/	-3%	/	/
CCOC(=O)C1CCN(C(=O)C2CCN(C3=NS(=O)(=O)C(c4ccc(C)c(C)c4)=C3C)CC2)CC1	-3%	/	1%	/	/
c1ccc(CSc2ccc(-c3ccccn3)nn2)nc1	11µM*	2.8µM*	?	-9%	2.5µM*
COc1ccc(/C(N)=N/OC(=O)CCc2ccccc2)cc1	/	9%	?	-1%	19%
Cc1ccc2c(=O)c(C(=O)c3cccc(Cl)c3)cn(CC(=O)Nc3ccc4c(c3)OCCO4)c2n1	/	/	3%	/	/
CCOc1ccc(CNC(=O)C2Cc3ccccc3N2C(=O)CC)cc1 (centres undefined)	/	/	6%	/	/
Cc1ccc(OCCN2C(=O)C(=O)c3cc(C)ccc32)cc1	-36%	-11%	15µM*	0%	-12%
CC(=O)NCCc1nc2cc(NC(=O)c3ccc(F)cc3)ccc2n1C	/	3.5µM*	21µM*	/	2µM*
C=C(COC)C1=CCC(C(=O)OC)(C(=O)OC)[C@@H](C[N+](=O)[O-])c2ccccc21	20%	/	/	-1%	/
CCOC(=O)c1ccc(Nc2ccc([N+](=O)[O-])cn2)cc1	/	?	-16%	1%	?
Cc1nnsc1C(=O)Oc1ccc(Cl)cc1	/	/	-3%	/	/
O=C(O)c1ccc(S(=O)(=O)N[C@H](Cc2ccc(C(F)(F)F)cc2)C(=O)O)cc1	/	-2%	3%	/	-1%
CC(C)(C)c1ccc(C(=O)NC(=S)NNC(=O)COc2ccccc2)cc1	/	22%	?	/	?
COc1ccc(-c2cc(N3C(=O)Nc4ccccc4N3O)n[nH]2)c(OC)c1	-8%	-2%	15µM*	2%	-2%
CC(=C\c1ccccc1)/C=C1/SC(=S)N(CCC(=O)O)C1=O	/	-2%	21µM*	/	-4%[1.84 µM]
O=C(Cn1ncc2c(=O)oc3ccccc3c21)NCc1ccc(Cl)cc1	0%	/	0%	/	/
CCc1ccc(C(=O)NC(=S)Nc2ccc3c(c2)OCCO3)cc1	11µM*	2.8µM*	6µM*	3%	4µM*
CC(C)(C)C(=O)Nc1ccc(C(=O)OC2CCCCC2)cc1	35µM*	1.4µM*	4.3µM*	-2%	1.4µM*
O=C(CCCN1CCOCC1)c1ccc2c(c1)OCCO2	?	?	13µM*	4%	2µM*
COc1ccc(OCC(=O)Nc2cccc(-c3nc4ccccc4[nH]3)c2)cc1	?	?	9.5µM*	-1%	30%
O=C(NNC(=S)Nc1ccccc1Cl)c1ccccc1Br	/	2.8µM*	11µM*	/	4µM*
Cc1nc(C)c(-c2nnc(-c3ccc(C(C)(C)C)cc3)o2)cc1C(=O)NN	-11%	-5%	24µM*	2%	1%
COc1ccccc1N1CCN(S(=O)(=O)CCNC(=O)Cc2ccc(Cl)cc2)CC1	/	/	1%	/	/
SMILES	SMN2 splice up	NPC1 prom act	FLuc counter	KinaseGlo FLuc	Rab9 promoter act
O=C(CN1C(=O)/C(=C\C=C\c2ccccc2)SC1=S)Nc1ccc(F)cc1	4.5µM*	0%	-6%	-2%	1%
Cc1ccc(SCc2nc(-c3ccccc3)no2)cc1	21%	2%	0%[2.3 µM]	7%	21%
O=C(Cn1ncc2c([nH]c3ccccc32)c1=O)Nc1cc(F)ccc1F	/	/	-1%	/	/
CC(C)(C)c1ccc(C(=O)c2cn[nH]c2-c2ccccc2O)cc1	/	?	11µM*	/	?
Cc1nn(C)c(C)c1S(=O)(=O)N(CC(=O)Nc1ccc(F)cc1F)c1ccc(C(C)C)cc1	7%	/	-10%	/	/
COc1ccc(Cn2cc(S(=O)(=O)c3ccc(Cl)cc3)c(=O)c3cc4c(cc32)OCO4)cc1	2%	/	-2%	/	/
Cc1noc(C)c1S(=O)(=O)N1CCc2nc(COc3ccccc3)c3c(c2C1)CO[C@@H](C)C3	-10%[9.22 µM]	/	/	-2%[7.66 µM]	/
Cc1cc(C(=O)COC(=O)c2ccc(NC(=O)CC#N)cc2)c(C)n1C1CC1	/	?	13µM*	/	4µM*
COc1cccc2cc(-c3nc4ccc(C)cc4[nH]3)c(=O)oc12	/	/	0.54µM*	/	/
CCc1ccc(N2CC(C)Cn3c2nc2c3c(=O)n(CC(=O)O)c(=O)n2C)cc1 (centres undefined)	4%	/	-9%	/	/
COc1ccc(OC)c(S(=O)(=O)Nc2ccc(-c3ccc4nnc(C)n4n3)cc2)c1	/	-5%	3%	/	1%
CCN1CCN(CCCNC(=O)Cn2nc(C)n3c(cc4cc(C)ccc43)c2=O)CC1	-7%	/	5%	/	/
COCCCNC(=S)NNC(=O)c1ccc(C(C)(C)C)cc1	/	-2%	-4%	/	-2%
Cn1c2ccccc2c2ncn(CCC3=CCCCC3)c(=O)c21	/	28%	17µM*	/	4.5µM*
Oc1ccc(N=Nc2ccc3c(c2)OCCO3)c(O)c1	/	1.3µM*	1.2µM*	/	1.1µM*
COc1cccc(NC(=O)c2ccc(NC(=O)C(C)(C)C)cc2)c1	13µM*	?	9.5µM*	-4%	?
CC(C)(C)c1ccc(C(=O)Oc2ccc3c(c2)OCC3=O)cc1	5%	0%	2.7µM*	0%	-5%
O=C(Cn1c(=O)c2cccn2c2cccnc21)NCc1ccccc1F	/	/	-2%	/	/
COc1ccccc1N1CCN(/N=C/c2ccc([N+](=O)[O-])cc2)CC1	/	?	15µM*	/	4µM*
CNC(=O)c1ccc(Nc2nnc(C)c3ccccc23)cc1	-9%	0%	-2%	3%	-2%
S=C(Nc1ccc(Br)cc1)N1CCCC1	8.9µM*	16%	15µM*	-2%	3%
CCN(CC)c1ccc(/C=N/NC(=S)NCc2ccccc2)c(O)c1	-75%	2%	-1%	2%	-7%
O=C(CN1CCCN(Cc2ccc(F)cc2)S1(=O)=O)NCc1ccccc1Cl	/	/	3%	/	/
CCC(=O)N(CC)c1nc(-c2ccc(OC)cc2)cs1	7%	4.5µM*	15µM*	1%	?
Nc1nonc1C(=O)N/N=C/c1ccc(-c2cccc(C(=O)O)c2)o1	19%	0%	17µM*	3%	19%
SMILES	SMN2 splice up	NPC1 prom act	FLuc counter	KinaseGlo FLuc	Rab9 promoter act
Nc1nc(-c2ccccc2)c(-c2ccccc2)o1	/	-3%	5%	/	-2%
CCc1ccc(NC(=O)NC2CCCCCCC2)cc1	/	0.71µM*	3.8µM*	/	1.1µM*
CCOCC(=O)Nc1cccc(-c2nc3cccnc3s2)c1C	/	13%	17µM*	/	1%
O=C(Nc1ccc2c(c1)OCCO2)c1cc(-c2ccccn2)nc2ccc(Br)cc12	-7%	-5%	-4%	4%	-8%
S=c1[nH]c2cc3ccccc3cc2[nH]1	/	14%	4.8µM*	/	3%
Cc1cc(-c2ccccc2)n(-c2ccccc2)n1	/	?	15µM*	/	?
